Laboratory results taken from PubChem BioAssay (NCI).
Compounds without any hit were thinned out: in the full panel of roughly 79,000, 15% have a hit. Values without a mark were called inactive. Activity calls are given as the source filed them. Cut-off read from the data, not from the text of the source: active = growth inhibition above about 70%; inactive = the rest.

Legend:
[1] = NCI Yeast Anticancer Drug Screen. Data for the rad50 strain (AID 155);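 note: 0% = growth of vehicle-only cultures of the same strain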; settings: S. cerevisiae rad50 strain growth inhibition, stronger effect = higher value
Procedure, shortened: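 Relative growth inhibition (compound vs vehicle) was measured in yeast with a defined repair-gene alteration.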

[2] = NCI Yeast Anticancer Drug Screen. Data for the mec2-1 strain (AID 157); settings: S. cerevisiae mec2-1 strain, stronger effect = higher value
Procedure, shortened: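 Readout is yeast growth inhibition, normalised to vehicle-treated controls, in the mec2-1 strain exposed to compound.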

[3] = NCI Yeast Anticancer Drug Screen. Data for the cln2 rad14 strain (AID 165);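 note: 0% = growth equal to vehicle treated cultures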; settings: S. cerevisiae cln2 rad14 strain, stronger effect = higher value
Procedure, shortened: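 Relative to vehicle controls, growth inhibition of compound-treated cln2 rad14 yeast was recorded.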

[4] = NCI Yeast Anticancer Drug Screen. Data for the bub3 strain (AID 167); settings: S. cerevisiae bub3 mutant strain, stronger effect = higher value
Procedure, shortened: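 Screening used yeast with an engineered genetic alteration affecting cell cycle control. Compound-exposed cultures were compared with vehicle cultures, and reduced growth was taken as inhibition.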

[5] = NCI Yeast Anticancer Drug Screen. Data for the mlh1 rad18 strain (AID 175); settings: S. cerevisiae mlh1 rad18 strain growth inhibition, stronger effect = higher value
Procedure, shortened: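 Test agents were incubated with a yeast strain of defined genotype (DNA damage repair defect). Inhibition of growth was derived by comparison with vehicle-exposed cultures.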

[6] = NCI Yeast Anticancer Drug Screen. Data for the sgs1 mgt1 strain (AID 161);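 note: 0% = growth of cultures given vehicle only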; settings: S. cerevisiae sgs1 mgt1 strain, stronger effect = higher value
Procedure, shortened: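 This yeast growth screen uses a strain with defined DNA-repair lesions; compound-treated growth is compared with vehicle-treated growth.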

[7] = at 5.0 µM (retest, dose inferred, filed as 0.5)
[8] = at 50.0 µM (retest, dose inferred, filed as 5.0)

| Compound | growth inhibition [1, 7] | growth inhibition [1, 8] | growth inhibition ([1]; at 50.0 µM) | growth inhibition [2, 7] | growth inhibition [2, 8] | growth inhibition ([2]; at 50.0 µM) | growth inhibition [3, 7] | growth inhibition [3, 8] | growth inhibition ([3]; at 50.0 µM) | growth inhibition [4, 7] | growth inhibition [4, 8] | growth inhibition ([4]; at 50.0 µM) | growth inhibition [5, 7] | growth inhibition [5, 8] | growth inhibition ([5]; at 50.0 µM) | growth inhibition [6, 7] | growth inhibition [6, 8] | growth inhibition ([6]; at 50.0 µM) |
| --- | --- | --- | --- | --- | --- | --- | --- | --- | --- | --- | --- | --- | --- | --- | --- | --- | --- | --- |
| CC12C(=O)C=CCC1=CCC1C2CCC2(O)C(=O)OC3(C)C4CC5(C)C(COC16OC23C5C6=O)C(=O)O4 (stereo not drawn) | 11% | 51% | 78.8% (active) | 24% | 35% | 55.7% | 3% | 18% | 30.4% | 14% | 56% | 69.6% | 32% | 64% | 62.5% |  |  |  |
| COc1ccc2c(ccc3oc([N+](=O)[O-])cc32)c1 | 93% (active) | 95% (active) | 85.9% (active) | 96% (active) | 97% (active) | 91% (active) |  |  |  | 87% (active) | 91% (active) | 68% | 95% (active) | 96% (active) | 84.2% (active) | 93% (active) | 94% (active) | 79.8% (active) |
| Cc1cc(N(CCCl)CCCl)ccc1C1N(Cc2ccc(N(CCCl)CCCl)cc2Cl)CCCN1Cc1ccc(N(CCCl)CCCl)cc1Cl | 81% (active) | 96% (active) | 97.8% (active) | 75% (active) | 96% (active) | 99.2% (active) | 77% (active) | 93% (active) | 97.5% (active) | 74% (active) | 96% (active) | 97.7% (active) | 99% (active) | 93% (active) | 98.6% (active) |  |  |  |
| O=C([CH-]C(=O)c1ccccc1)c1ccccc1.O=C([CH-]C(=O)c1ccccc1)c1ccccc1.[CH2-]CCC.[CH2-]CCC.[Sn+4] | 83% (active) | 98% (active) | 90.3% (active) | 91% (active) | 99% (active) | 93.2% (active) |  |  |  | 90% (active) | 93% (active) | 91.8% (active) | 92% (active) | 99% (active) | 90% (active) | 86% (active) | 58% | 93% (active) |
| O=C([CH-]C(=O)c1ccccc1)c1ccccc1.O=C([CH-]C(=O)c1ccccc1)c1ccccc1.[Nd+3].[OH-].[OH3+] | 34% | 34% | 92.2% (active) | 11% | 11% | 93.7% (active) |  |  |  | 36% | 36% | 92.2% (active) | 30% | 30% | 89.8% (active) | 38% | 38% | 94.2% (active) |
| CCCCCCCC[As](C)(=O)O | -151% | -121% | 4.95% | -54% | -47% | 2.85% | -72% | -59% | 11.4% |  |  |  | -144% | -88% | 6.2% | -67% | -55% | 4.5% |
| O=C([CH-]C(=O)c1ccccc1)c1ccccc1.O=C([CH-]C(=O)c1ccccc1)c1ccccc1.O=C([CH-]C(=O)c1ccccc1)c1ccccc1.[Nd+3].[OH3+] | 49% | 99% (active) | 91.8% (active) | 43% | 100% (active) | 93.8% (active) |  |  |  | 61% | 99% (active) | 92.5% (active) | 60% | 100% (active) | 91.2% (active) | 55% | 100% (active) | 93.8% (active) |
| CC(=O)[O-].CC(=O)[O-].O=C([CH-]C(=O)c1ccccc1)c1ccccc1.[Nd+3].[OH3+] | 33% | 33% | 91.6% (active) | 27% | 27% | 91.9% (active) |  |  |  | 27% | 27% | 91% (active) | 24% | 24% | 88.8% (active) | 30% | 30% | 93% (active) |
| OC(c1ccccc1)(c1ccccc1)c1ccccn1 | -6% | -9% | 4.55% | -14% | 2% | 53.4% | -6% | 5% | 2.7% | -3% | 3% | 13.8% | -21% | -5% | -6.2% | -5% | 5% | 9.4% |
| CC(=O)CC(=O)Nc1c(C)[c]([Hg][O]C(C)=O)c(C)[c]([Hg][O]C(C)=O)[c]1[Hg][O]C(C)=O | 60% | 93% (active) | 90.8% (active) | 99% (active) | 94% (active) | 92.6% (active) | 33% | 93% (active) | 88% (active) | 99% (active) | 94% (active) | 92.2% (active) | 85% (active) | 93% (active) | 90% (active) |  |  |  |
| O=C([CH-]C(=O)c1ccccc1)c1ccccc1.O=C([CH-]C(=O)c1ccccc1)c1ccccc1.O=C([CH-]C(=O)c1ccccc1)c1ccccc1.[Cl-].[Zr+4] | 36% | 89% (active) | 87.5% (active) | 38% | 83% (active) | 67.3% |  |  |  | 62% | 93% (active) | 89.7% (active) | 29% | 93% (active) | 87.8% (active) | 45% | 93% (active) | 86.7% (active) |
| CC(=O)[O-].O=C([CH-]C(=O)c1ccccc1)c1ccccc1.O=C([CH-]C(=O)c1ccccc1)c1ccccc1.[Y+3] | 35% | 35% | 91.4% (active) | 19% | 19% | 93.7% (active) |  |  |  | 21% | 21% | 92% (active) | 13% | 13% | 90.5% (active) | 42% | 42% | 93.6% (active) |
| CCC[CH2][Sn]([CH2]CCC)([CH2]CCC)[O]C(=O)C(OC)c1ccccc1 (stereo not drawn) | 100% (active) | 100% (active) | 90.5% (active) | 100% (active) | 100% (active) | 91.3% (active) |  |  |  | 99% (active) | 99% (active) | 88.7% (active) | 100% (active) | 100% (active) | 89.4% (active) | 99% (active) | 99% (active) | 91% (active) |
| CCCCCCCC[N+]12CN3CN(CN(C3)C1)C2 | -5% | -21% | 1.75% | -2% | -33% | 4.1% | 2% | -38% | 30.4% |  |  |  | -1% | -26% | 16.9% | -6% | -28% | 7.75% |
| CC1(C)CC2(c3ccccc3)CC(c3ccccc3)C1C(C(=O)O)C2C(=O)O (stereo not drawn) | 28% | 99% (active) | 99.2% (active) | 27% | 99% (active) | 99.3% (active) |  |  |  | 35% | 96% (active) | 98.5% (active) | 17% | 99% (active) | 99.2% (active) | 10% | 99% (active) | 99.2% (active) |
| CC/C(=C/c1ccc(OC)cc1OC)[N+](=O)[O-] | 66% | 99% (active) | 99.4% (active) | 48% | 100% (active) | 99.7% (active) |  |  |  | 44% | 99% (active) | 99.5% (active) | 39% | 99% (active) | 99.2% (active) | 51% | 98% (active) | 99% (active) |
| C[C@@H](O)[C@H]1/C=C/C=C\C(=O)O[C@@H]2C[C@H]3O[C@@H]4[C@@H]5OC5(C)CCC4(COC(=O)[C@H]4O[C@]4(C)[C@@H](O)CO1)[C@]2(C)[C@]31CO1 (stereo partly drawn) | 26% | 95% (active) | 91.4% (active) | 24% | 87% (active) | 92.5% (active) | 42% | 96% (active) | 90.4% (active) | 31% | 93% (active) | 91% (active) | 28% | 97% (active) | 90.2% (active) |  |  |  |
| O=C(CC(=O)c1ccccc1)c1ccccc1.O=C(CC(=O)c1ccccc1)c1ccccc1.O=C(CC(=O)c1ccccc1)c1ccccc1.[Al] | 2% | -3% | 19.7% | 5% | 4% | 86.4% (active) |  |  |  | 4% | 3% | 6.55% | 0% | 0% | 20.4% | 5% | 2% | 43.6% |
| COc1c[c]([Hg][O]C(C)=O)c(OC)c(NC(=O)CC(C)=O)[c]1[Hg][O]C(C)=O | 97% (active) | 95% (active) | 89.7% (active) | 99% (active) | 96% (active) | 92.5% (active) | 43% | 96% (active) | 90% (active) |  |  |  | 95% (active) | 95% (active) | 88.6% (active) | 100% (active) | 93% (active) | 92.5% (active) |
| N#Cc1cc([N+](=O)[O-])c(Cl)c([N+](=O)[O-])c1Cl | 50% | 98% (active) | 92.6% (active) | 61% | 99% (active) | 93.2% (active) | 70% (active) | 97% (active) |  | 99% (active) | 96% (active) |  | 41% | 99% (active) | 92.1% (active) | 100% (active) | 98% (active) |  |
| O=C(CCl)OCc1ccccc1 | 1% | 14% | 34.1% | 3% | 21% | 30.7% |  |  |  | -3% | 5% | 5.4% | 5% | 20% | 55% | 0% | 18% | 10.3% |
| Cc1nnc2n1-c1ccc(Cl)cc1C(c1ccccc1)=[N+]([O-])C2 | 4% | 0% | -16.8% | -3% | -9% | -0.7% | 1% | 12% | 64.7% |  |  |  | -3% | -4% | -6.2% | 1% | 3% | 3.05% |
| Cl[C](Cl)(Cl)[Hg][C](Cl)(Cl)Cl | 80% (active) | 96% (active) | 89.8% (active) | 90% (active) | 94% (active) | 92.7% (active) |  |  |  | 100% (active) | 97% (active) | 91.3% (active) | 78% (active) | 95% (active) | 90.2% (active) | 100% (active) | 100% (active) | 92.8% (active) |
| COCC(C#N)NC1CC(OC2CC(O)(C(=O)CO)Cc3c(O)c4c(c(O)c32)C(=O)c2c(OC)cccc2C4=O)OC(C)C1O (stereo not drawn) | 63% | 97% (active) | 91.3% (active) | 29% | 98% (active) | 89% (active) | 39% | 96% (active) | 88.7% (active) |  |  |  | 44% | 97% (active) | 89.8% (active) | 52% | 98% (active) | 90.2% (active) |
| Cc1cccc(C)c1N=C(N)N[N+](=O)[O-] | 45% | 96% (active) | 89.5% (active) | 53% | 97% (active) | 90.3% (active) | 57% | 98% (active) |  | 27% | 97% (active) |  | 33% | 99% (active) | 88% (active) | 90% (active) | 98% (active) |  |
